# Data published in PubChem BioAssay (NCI).
# This is part of a sample that, as a whole, favours compounds with a hit. Of some 83,000 tested, about 20% had one in any assay.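 Assay: single dose, 48 h. Readout: percent growth (0 = no net growth; negative = cell death). Active: <10.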 Unmarked numbers belong to inactive results. Active and inactive are the calls of the source.
# System: UACC-62 melanoma
# Assay: NCI-60 one-dose screen, 48 h (100 = growth as untreated, 0 = no growth, -100 = all killed)
# Conditions: 10 µM unless noted
row,SMILES,growth
1,C=C(C=O)[C@@H]1CC[C@]2(C)[C@H](CC=C3[C@H]4[C@@H](C)[C@H](C)CC[C@]4(C(=O)OC)CC[C@]32C)[C@@]1(C)CCC#N,-31.9% (active)
2,COc1ccc([C@@H]2c3[nH]c4ccccc4c3C[C@H]3C(=O)N(C4CCN(CC5CCCCC5)CC4)CC(=O)N23)c(OC)c1,93.9%
3,c1ccc(C(c2nc3ncncc3[nH]2)N2CSc3nc4ncncc4n3C2)cc1 (centres undefined),27.5%
4,CNCc1cccc2c1OCCCCCCC(C)(O)CC(C)(C)S(=O)(=O)c1ccc(cc1)-c1cnc(N)c(n1)C(=O)N2 (centres undefined),1.85% (active)
5,CS(=O)(=O)c1ncc(-c2ccccc2)cn1,89%
6,CCOC(=O)c1c(N)c(C#N)cn1-c1cc(OC)c(OC)c(OC)c1,101%
7,CCCCCc1ccc(S(=O)(=O)Nc2cc(-c3csc(NC(=O)CN4CCN(C)CC4)n3)ccc2OC)cc1,-58.5% (active)
8,Cc1nc2ncc(-c3ccc4ncnc(NCc5ccccc5)c4c3)cc2[nH]1,64.3%
9,C=C(C=O)[C@@H]1CC[C@]2(COC(C)=O)CC[C@]3(C)C(CC[C@@H]4[C@@]5(C)CC[C@H](OC(C)=O)C(C)(C)[C@@H]5CC[C@]43C)[C@@H]12 (some centres undefined),-15.7% (active)
10,Cc1ccc(S(=O)(=O)N(CC[C@@H]2C[C@H]2c2cc3ccccc3o2)S(=O)(=O)c2ccc(C)cc2)cc1,69.1%
11,COC(=O)c1ccc(NC2=C/C(=N/S(=O)(=O)c3ccc(C(=O)O)cc3)c3ccccc3C2=O)cc1,-24.1% (active)
12,O=C(CCn1c[n+](CC(=O)c2ccc(F)cc2)c2ccccc21)Nc1cccc2cccnc12,55.7%
13,CC1(C)CC[C@]2(C(=O)O)CC[C@]3(C)C(=CC[C@@H]4[C@@]5(C)CC/C(=N\OCCC#N)C(C)(C)[C@@H]5CC[C@]43C)[C@@H]2C1,92.6%
14,COc1ccc([C@@H]2[C@@H](O)C(=O)N2c2cc(OC)c(OC)c(OC)c2)cc1F,33.4%
15,CCOC(=O)c1c(Nc2ccccc2)nn2c(-c3ccccc3)ccnc12,87.7%
16,Cc1cc(C)c2sc(=O)n(Cc3nnc(SCCC(=O)O)o3)c2n1,95.5%
17,C=CCn1c(SCC(=O)Nc2ccc(C(=O)/C=C/c3cccc([N+](=O)[O-])c3)cc2)nnc1-c1c[nH]c2ccccc12,66.9%

row,SMILES,growth
1,Cc1ccc(NC(=O)N[C@@H](Cc2cc(F)cc(F)c2)C(=O)NC2C(=O)N3C[C@H](O)C[C@H]3C(=O)N3CCCC[C@H]3C(=O)N[C@@H](CO)C(=O)N3C[C@H](C)C[C@H]3C(=O)O[C@H]2C)c(F)c1 (some centres undefined),30.9%
2,C#C[C@]1(O)CC[C@H]2[C@@H]3CC=C4c5sc(-c6ccc7c(c6)OCO7)nc5CC[C@]4(C)[C@H]3CC[C@@]21C,-35.5% (active)
3,CCCCCc1ccc(S(=O)(=O)Nc2cccc(-c3csc(NC(=O)CN4CCN(C)CC4)n3)c2)cc1,92.2%
4,CCCn1cnc2c(c1=N)C(c1ccc(F)cc1)c1sc3c(CC)cccc3c1O2 (centres undefined),14%
5,O=C(NCCn1ccnc1)c1ccc(-c2nc3ccc4[nH]ncc4c3c3c2CCCC3)cc1,28.8%
6,COc1cccc(O)c1/C=C(/C)c1ccc2c(OC)cccc2[o+]1,93.7%
7,NS(=O)(=O)c1ccc(-n2cc(CN3CCCCC3)nn2)cc1,97.4%
8,O=S(=O)(NCCNc1nccc(-n2cnc3ccccc32)n1)c1ccc(Cl)cc1,86.4%
9,COC(=O)C1(C)CCC[C@]2(C)[C@H]3C[C@H]4C(C(C)C)=C[C@]3(CC[C@@H]12)[C@H]1[C@@H]4[C@@H](OC(=O)c2ccco2)CC[C@@H]1OC(=O)c1ccco1 (some centres undefined),92.6%
10,CCCn1cnc2c(c1=N)C(c1ccc(OC)cc1)c1sc3c(C)cccc3c1O2 (centres undefined),14.3%
11,COc1cc(-c2nn(C(C)(C)C)cc2-c2ccnc(NCCCNS(=O)(=O)c3cccc(F)c3)n2)ccc1Cl,69.2%
12,CC1(C)CC[C@]2(CN)CC[C@]3(C)C(=CC[C@@H]4[C@@]5(C)CCCNC(C)(C)[C@@H]5CC[C@]43C)[C@H]2C1,105%
13,NC(N)=Nc1ccc(Oc2cccc(Nc3cccc(C(F)(F)F)c3)c2)cn1,-16.2% (active)
14,COc1ccc(/C(N)=N/C(N)=N/c2nc3ccccc3s2)cc1,59.6%
15,Cc1cccc(/C=C/C(=O)Nc2ncc(Cc3cccc(C)c3)s2)c1,14.8%
16,O=C(c1ccc(O)cc1)[C@@H]1CN[C@@]2(C(=O)Nc3ccccc32)[C@H]1c1ccc(F)cc1,86%
17,Nc1nc(Nc2ccccc2SSc2ccccc2Nc2nc(N)nc(-c3ccc4ccccc4c3)n2)nc(-c2ccc3ccccc3c2)n1,85%
